Compound activity from PubChem.
Only some compounds are listed: those with a hit (about 3.5% of all), similar ones and a draw of the others.
Kir21 block: inhibitors of mouse Kir2.1 inward-rectifier potassium channel; Inward rectifier potassium channel 2 (Mus musculus), P35561; HEK293-Kir2.1, FluxOR thallium flux fluorescence; active compounds read low; B-score at 10 µM; 310,000 tested, 0.85% active;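 active = fluorescence ratio B-score at or below minus 3 SD of library scores, with starting-brightness B-score within 2 SD, cut at about -4.2 in these data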;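 note: channel flux triggered by added potassium and thallium sulfate stimulus; B-score of peak minus minimum fluorescence over baseline after thallium stimulus; more negative B-score means stronger Kir2.1 block with less thallium influx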
TMEM16A inh: TMEM16A chloride channel inhibitors, primary screen, cell-based, HTS | Anoctamin-1 (Mus musculus), Q8BHY3 | HEK293 TMEM16A/YFP iodide influx fluorescence, ionomycin | normalized B-score (activity score, 25-100; higher = stronger inhibition) at 10 µM | 310,000 tested, 1.2% active | AID 588511, 2011;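 active = ratio plate-corrected score three or more library SD toward inhibition, starting fluorescence score within five deviations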;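 note: score derived from kinetic fluorescence span divided by baseline fluorescence per well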
KCNK3 inh: human KCNK3 channel inhibitors, primary screen, CHO cells, FluxOR thallium flux, B-score; AID 602410, 2012; 340,000 tested, 0.84% active; FluxOR fluorescence; active compounds read low; B-score at 10 µM; Potassium channel subfamily K member 3 (Homo sapiens), O14649;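 active = B-score under library mean minus 4 SD, starting fluorescence ratio at most library mean plus 5 SD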;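 note: more negative B-score means stronger inhibition of thallium flux through KCNK3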
Target sequence (O14649 whole entry, looked up): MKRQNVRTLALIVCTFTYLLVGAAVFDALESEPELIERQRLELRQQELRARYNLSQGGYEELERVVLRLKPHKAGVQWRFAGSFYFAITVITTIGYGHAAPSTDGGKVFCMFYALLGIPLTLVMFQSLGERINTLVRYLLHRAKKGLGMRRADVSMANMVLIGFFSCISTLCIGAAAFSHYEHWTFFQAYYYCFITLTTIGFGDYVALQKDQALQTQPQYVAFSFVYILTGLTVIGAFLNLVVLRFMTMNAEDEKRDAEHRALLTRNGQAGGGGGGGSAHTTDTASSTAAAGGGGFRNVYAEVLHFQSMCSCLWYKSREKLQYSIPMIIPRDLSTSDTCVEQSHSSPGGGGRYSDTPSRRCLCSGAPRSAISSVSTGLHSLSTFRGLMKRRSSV
KCNK9 block: KCNK9 potassium channel inhibitors, primary screen, HEK293 cells, thallium flux; 310,000 tested, 1.2% active; Potassium channel subfamily K member 9 (Homo sapiens), Q9NPC2; AID 488922, 2010; B-score at 10 µM; FluxOR thallium flux fluorescence; active compounds read low;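 active = ratio B-score over 3 SD below the library mean, with starting fluorescence within 5 SD of its mean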;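 note: negative B-score means less thallium flux so channel inhibition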
ANO1 activ: TMEM16A chloride channel activators or potentiators, primary screen, cell-based, HTS | Anoctamin-1 (Mus musculus), Q8BHY3 | HEK293 TMEM16A/YFP-H148Q/I152L, iodide quench fluorescence; active compounds read low | B-score at 10 µM | 340,000 tested, 0.3% active;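 active = fluorescence-ratio B-score plate-corrected deviation score at least 3 library SD below zero, with starting fluorescence score within 5 deviations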;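 note: channel opened by trigger with iodide after compound preincubation; score built on the fluorescence ratio of max minus min over baseline; more negative score means more quench and so TMEM16A activation or potentiation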
Numbers stand for hits; - = inactive; . = not tested or not shown.

SMILES	Kir21 block	TMEM16A inh	KCNK3 inh	KCNK9 block	ANO1 activ
Cc1c(C(=O)NC2CCN(Cc3ccccc3)C2)oc2c(Cl)cccc12 (configuration not stated)	-9.9	-	-	-	-
O=C(Nc1ccc([N+](=O)[O-])cc1)Nc1nc(-c2ccc(Cl)s2)cs1	-	-	-	-	-
C/C(=N\NC(N)=S)c1cc(-c2ccccc2)c(-c2ccccc2)s1	-	-	-	-8	-
CCCCn1c(N)c(N(CC)C(=O)c2cnc(C)cn2)c(=O)[nH]c1=O	.	.	-	.	-
C[C@H](NC(=O)[C@@H]1CSC2c3ccccc3C(=O)N21)C(=O)NC1CCCCC1 (some centres not stated)	-	-	-	-	-
CC(=O)N1c2ccccc2C(C)CC12CCCCC2 (configuration not stated)	-4.7	-	-	-	-
CCCc1cc(=O)[nH]c(SCC(=O)c2cc(C)n(C3CC3)c2C)n1	-4.5	-	-	-	-
Cc1ccc(C)c(OCC(=O)N/N=C/c2c(C)nn(-c3ccccc3)c2Cl)c1C	-4.4	-	-	-	-
COc1ccc(Cc2n[nH]c(=S)n2Cc2ccccc2)cc1Cl	-5	-	-	-	-
COc1cc(F)ccc1CN1CCC(C(=O)Nc2ccc(Oc3ccccc3)nc2)CC1	-	-	-	-	-
Nc1ccc(C(=O)N/N=C/c2cccc(Oc3ccccc3)c2)cc1	-11	-	-	-	-
CCCn1cc(SCC(=O)NCc2ccco2)c2ccccc21	-5.2	-	-	-	-
Oc1ccc(Cl)cc1Sc1cc(Cl)ccc1O	.	.	-	.	-5.6
Cn1c(-c2ccc3c(c2)OCO3)cnc1NCc1cccc(Cl)c1	-	-	-	-	-
COc1ccc(/C(C)=N/Nc2ccc(C(=O)O)cc2)c(OC)c1	-	-	-	-	-
COc1ccc(-c2n[nH]c(C(F)(F)F)c2-c2cc3ccccc3o2)c(O)c1	-	100	-	-	-
Cc1ccc(NC(=O)c2ccccc2NS(=O)(=O)c2ccc(Cl)s2)cc1S(=O)(=O)N1CCOCC1	-	25	-	-	-
N/C(Cc1ccc([N+](=O)[O-])cc1)=N\OC(=O)COc1ccccc1Cl	-	-	-	-	-
O=[N+]([O-])/C=C/c1c(OCc2ccccc2)ccc2ccccc12	-7.86	-	-	-11.1	-
O=C(c1cccs1)c1coc2ccc(O)c(CN3CCOCC3)c12	-4.2	-	-	-	-
Cc1ccsc1C=Nc1c(C)n(C)n(-c2ccccc2)c1=O	-	-	-	-	-
CN1C(C(=O)Nc2ccc(C(=O)O)cc2)=C(O)c2ccccc2S1(=O)=O	.	.	-	.	-
CN(NS(=O)(=O)c1ccc(Cl)cc1)c1ncc(C(F)(F)F)cc1Cl	-6.4	-	-	-	-
COC(=O)C(C(=O)OC)[C@@H]1C=C[C@H](C[N+](=O)[O-])N(C(C)=O)C1	.	.	-	.	.
CCN(C(=O)c1ccc(Cl)cc1[N+](=O)[O-])c1ccccc1C	-4.95	-	-	-	-
SMILES	Kir21 block	TMEM16A inh	KCNK3 inh	KCNK9 block	ANO1 activ
CNC(=O)CSCc1cnn(-c2ccccc2)c1-n1cccc1	-	-	-	-	-
CC(=O)c1cccc([N+](=O)[O-])c1	.	.	-	.	-
O=C1NC(=S)SC1=Cc1ccc2c(c1)OCO2	.	.	-	.	-
CC1CCN(Cc2c(C(=O)O)nnn2-c2nonc2N)CC1	-	-	-	-	-
CC(=O)Nc1cccc(NC(=O)c2cccc3cccnc23)c1	-	-	-	-	-
Cc1ccccc1CN(C)CC(=O)NC(C)CCc1ccccc1 (configuration not stated)	-11	-	-	-	-
N#Cc1ccccc1S(=O)(=O)N1CCN(C(=O)CCC2CCCC2)CC1	.	.	-	.	-23
CCOC(=O)CSc1cc(CSc2ccccc2)nc(-c2ccccc2)n1	-	-	-	-6.7	-
CC(=Nc1ccccc1)c1sc2ccccc2c1O	-	-	-	-	-
CN(C)S(=O)(=O)c1cccc(C(=O)OCC(=O)Nc2ccc3c(c2)OCCO3)c1	.	.	-	.	-
Cc1ccc(C)c(OCCC(=O)OCC(=O)Nc2cc(S(=O)(=O)N3CCCCC3)ccc2C)c1	.	.	-10.2	.	-
Cc1cc(Br)ccc1OCCNCc1ccccc1	-10.2	-	-	-	-
O=[N+]([O-])c1c(Nc2cccc(O)c2)cc(Cl)c2nonc12	-7.4	25	-	-8	-11
CN(C)S(=O)(=O)c1cccc(COc2ncnc3c(Cl)cc(Cl)cc23)c1	-	-	-	-	-9.47
C1=C(CCNc2ncnc3nc[nH]c23)CCCC1	-	25	-	-	-
O=C(Nc1cccnc1)c1ccc(Oc2ccccc2)cc1	-	25	-	-	-
O=C(NCC1CCCO1)c1cc(C(=O)C2CCCCC2)c[nH]1 (configuration not stated)	-	-	-	-	-
Cc1ccc(C)c(C(=O)OCC(=O)Nc2cccc(S(=O)(=O)N3CCCCC3)c2)c1	.	.	-9.59	.	-
O=C(NNC(=S)Nc1ccc(F)cc1)c1cccc([N+](=O)[O-])c1	-	-	-	-	-
Cc1cc(=O)c(C(=O)Nc2cccc(N3CCCC3=O)c2)nn1-c1ccccc1F	.	.	-	.	-46
O=C(COc1ccccc1Cl)N(Cc1cccs1)C1CCS(=O)(=O)C1 (configuration not stated)	-	-	-	-	-
CC1CCCCN1C(=O)c1ccc(NC(=O)c2ccccc2Cl)cc1 (configuration not stated)	-	-	-	-	-
Cc1cc(Cl)ccc1OCC(=O)NNC(=O)C1CCN(c2ncnc3sc(C)c(C)c23)CC1	.	.	-9.9	.	-
CC(C)CC(=O)NC(NC(=S)Nc1sc2c(c1C#N)CCCC2)C(Cl)(Cl)Cl (configuration not stated)	-	100	-	-7.4	-
Cc1cc(C(=O)CSc2nnc(NCc3ccccc3)s2)c(C)n1C	-	-	-	-	-
